Cy5 interf NS3h: Cy5 fluorescence quenchers or enhancers, artefact control for HCV NS3 helicase inhibitor project, biochemical, ChemBridge library, Cy5 readout; Cy5-dT15 DNA with NS3h, fluorescence interference; actives lie on both sides; signal over control mean, under 1 quenches; fluorescence interference ratio at 100 µM; 6% of 16,000 active; AID 720488, 2013;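 active means compound fluorescence over control fluorescence at most 0.8, a quencher, or at least a set upper limit, an enhancer; inactive means ratio between 0.8 and the set upper limit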
HCV NS3h FP: HCV NS3 helicase inhibitors, primary screen, biochemical, fluorescence polarization, ChemBridge library; Hepatitis C virus NS3 helicase; NS3h Cy5-dT15 DNA binding; 1.6% of 16,000 active; inhibition, % at 100 µM; AID 687043, 2013;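 active means inhibition above the average over every tested compound plus 3 SD, cut at about 40% in these data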
* hit, by the source's call. The list is not random: actives were taken first. Their share in the collection is about 6.9%.

SMILES	Cy5 interf NS3h	HCV NS3h FP
COc1cc(C(=O)Nc2ccc3oc(-c4ccc5ccccc5c4)nc3c2)cc(OC)c1OC	0.72*	22
O=C(NCCO)C1COc2ccccc2O1 (configuration not stated)	0.94	1
CCOC(=O)CP(=O)(c1ccc(Cl)cc1)c1ccc(Cl)cc1	1	-2
CCOC(=O)c1c(-c2ccc(C)cc2)csc1NC(=O)C1CC1	1	8
COc1cc(/C=C2/C(=O)N(c3ccccc3)N=C2C)cc([N+](=O)[O-])c1O	0.93	4
O=C(c1ccc(Br)cc1)N1CCN(c2ccc(Cl)cc2[N+](=O)[O-])CC1	1	6
Cc1ccc(N2C(=O)/C(=C/c3ccccc3C)C(=O)NC2=S)cc1	1	3
O=C(Nc1ccc(Nc2ccccc2)c2c1C(=O)c1ccccc1C2=O)c1ccccc1	1.1	8
C=CCN1C(=O)/C(=C\c2ccc(Br)c([N+](=O)[O-])c2)SC1=S	0.65*	18
O=C(CCCC(=O)OCC(F)(F)C(F)F)Nc1ccc(NC(=O)CCCC(=O)OCC(F)(F)C(F)F)cc1	0.62*	3
COc1ccc(C2CC(C(F)(F)F)n3ncc(C(=O)O)c3N2)cc1OC (configuration not stated)	1	-10
COc1ccc(N(CC(=O)Nc2ccc(C)cc2)S(C)(=O)=O)cc1	0.99	8
C/C(=N\N=C1/c2ccccc2C(=O)C1C(=O)C(c1ccccc1)c1ccccc1)c1cccs1 (configuration not stated)	0.68*	4
O=C(CSc1cc(Cl)ccc1Cl)Nc1cccc(C(F)(F)F)c1	0.89	-4
O=C(c1cc(N2CCOCC2)c(F)cc1[N+](=O)[O-])N1CCOCC1	0.68*	15
CC1CC(Nc2ccccc2)c2ccccc2N1C(=O)c1ccc(Cl)cc1Cl (configuration not stated)	0.62*	12
CCOP(=O)(OCC)/C(=C(\NC(=O)c1ccccc1)C(=O)Nc1ccccc1C(F)(F)F)c1ccccc1	0.98	7
O=C(O)c1ccc(NC(=O)c2ccc(Cl)c([N+](=O)[O-])c2)cc1	0.9	10
CCCc1ccc(C(=O)O/N=C(/N)c2ccccn2)cc1	1	14
CCOc1cc(C=C2C(=O)NC(=S)NC2=O)ccc1OCCOc1ccccc1OC	0.94	15
Cc1ccc(C2CC(C(F)(F)F)n3ncc(C(=O)N4CCN(c5ccc(F)cc5)CC4)c3N2)cc1 (configuration not stated)	0.63*	3
CCCC(=O)N1CCN(c2ccc(C(=O)c3ccc(C)c(C)c3)cc2F)CC1	1	-4
C=CCN1C(=O)/C(=C/c2ccccc2OCc2ccccc2Cl)SC1=S	0.65*	10
O=[N+]([O-])c1ccc2c(c1)ONC(c1ccc(Cl)cc1)=N2	0.67*	22
Cc1cc(OCC(=O)Nc2cc([N+](=O)[O-])ccc2Cl)cc(C)c1Cl	0.54*	8
SMILES	Cy5 interf NS3h	HCV NS3h FP
Cc1ccc([N+](=O)[O-])cc1N1C(=O)C2C3C=CC(CC3)C2C1=O (configuration not stated)	0.88	18
COc1cc(/C=N\n2cnnc2)cc(OC)c1O	0.67*	1
NC1=NC(=O)/C(=C/c2cccc(Oc3ccccc3)c2)S1	0.97	-1
O=C1c2ccccc2C(=O)N1CCc1nc2ccccc2c(=O)n1-c1nccs1	0.59*	16
O=C(CCC(=O)OCC(F)(F)C(F)F)Nc1nc2ccccc2s1	0.71*	8
O=C(Nc1cccc(I)c1)C(c1ccccc1)c1ccccc1	1	11
COc1ccc(OC)c(-c2nc(-c3ccccc3)c(-c3cccs3)[nH]2)c1	0.92	10
Cc1cccc(NC(=O)Cc2ccccc2)c1C	1.1	6
COc1ccc(N(CC(=O)Nc2cccc(C(F)(F)F)c2)S(=O)(=O)c2ccccc2)cc1Cl	1	-8
O=C(Nc1ccncc1)Nc1ccccn1	1	5
O=C1NC(=O)C(=Cc2ccc(OCc3ccc(F)cc3)cc2)C(=O)N1	0.7*	-4
O=C1C2CCCCC2C(=O)N1c1nc2ccccc2s1 (configuration not stated)	0.85	-6
Cc1ccc2oc(Nc3nc(C)cc(=O)[nH]3)nc2c1	1	8
Cc1c(C=O)cc2c(c1C)OC1(C=C2)N(C)c2ccccc2C1(C)C (configuration not stated)	1	-1
O=[N+]([O-])c1ccccc1NC(=NS(=O)(=O)c1ccc(Cl)cc1)c1ccccc1	0.69*	20
CC1=NN(c2cccc(C(=O)O)c2)C(=O)/C1=C\c1ccc(-c2cc([N+](=O)[O-])ccc2C)o1	0.97	8
CC(=O)c1ccc(N2C(=O)c3ccccc3C2=O)cc1	1	8
CCOC(=O)c1c(-c2ccc(C)cc2)csc1NC(=O)C(C)(C)C	0.69*	19
CS(C)=C1C(=O)NC(=O)N(c2ccccc2)C1=O	1	-1
COc1cc(/C=C2/C(=O)N(c3ccccc3)N=C2C)cc(I)c1O	0.69*	17
CCc1ccccc1N(CC(=O)NCCc1ccccc1)S(C)(=O)=O	1.1	4
COc1ccc(N2C(=O)C3C4CC(=O)C(c5ccccc54)C3C2=O)cc1 (configuration not stated)	1.1	2
C/C(=N/N=C1\NC(=O)C(CC(=O)Nc2ccc(Cl)cc2Cl)S1)c1ccc(Cl)cc1 (configuration not stated)	1.2	-29
Cc1ccc(C2CC(C(F)(F)F)n3ncc(C(=O)NCCN4CCOCC4)c3N2)cc1 (configuration not stated)	0.77*	9
O=[N+]([O-])c1ccc2c(c1)C1C=CCC1C(c1cccc(Cl)c1Cl)N2 (configuration not stated)	0.97	7
SMILES	Cy5 interf NS3h	HCV NS3h FP
COc1ccc(C2NC(c3ccc(OC)cc3)C3CCCC2C3=O)cc1 (configuration not stated)	1	6
O=C1N=c2ccccc2=C1c1sc(=S)n(-c2ccc(C(=O)O)cc2)c1O	1.2*	2
CCOc1ccc(C(=O)Nc2c(C)cc(Br)cc2C)cc1	1	10
Cc1ccc(-c2nn(-c3cc(N4CCN(CCO)CC4)ccc3[N+](=O)[O-])c(=O)c3ccccc23)cc1C	0.96	7
CCOc1ccc(/C=C2\SC(=S)N(Cc3ccccc3)C2=O)c(OCC)c1	1.1	10
O=C(Nc1ccccc1-c1ccccc1)c1ccc(I)cc1	1	17
CC(C)(C)c1ccc(C(CC(=O)c2ccc(Br)cc2)S(=O)(=O)c2ccccc2)cc1 (configuration not stated)	0.54*	18
O=C(Nc1cccc(-c2nc3cc(Cl)ccc3o2)c1)c1ccc2c(c1)OCCO2	0.71*	11
CC(=O)Nc1nc(C)c(-c2csc(Nc3ncccn3)n2)s1	0.51*	-17
CN(C)CC#CC(O)(c1ccccc1)c1ccccc1	1	-20
Cc1ccc(N2NC(=O)/C(=C/c3cc([N+](=O)[O-])ccc3Cl)C2=O)cc1C	0.87	25
O=c1[nH]c(=O)n(-c2cccc(C(F)(F)F)c2)c(O)c1C=C1C=CC=N1	0.97	27
CC(C)CNC(=O)/C(=C/c1ccc(N(C)C)cc1)NC(=O)c1ccccc1	0.97	26
O=C1NC(=O)/C(=C/c2ccc(OC(=O)c3ccccc3I)cc2)S1	1.1	8
Cc1ccc(N2C(=O)CC(N3CCOCC3)C2=O)cc1 (configuration not stated)	1	1
COc1ccc(C2C(C(C)=O)=C(O)C(=O)N2c2nc3ccccc3s2)c(OC)c1 (configuration not stated)	1	-7
CN(C)Cc1c(O)c[n+]([O-])c2ccccc12	1	4
O=C(NCc1ccccc1)C(NC(=O)c1ccccc1)=C1CCCCC1	0.98	2
CCCCNC(=O)/C(=C/c1ccc(Cl)cc1)NC(=O)c1ccc(OC)cc1	0.97	14

Screening data from PubChem.
